# Target: VEGF-A121 (Homo sapiens, UniProt P15692 SEQ:1-121)
# Assay: competition; TR-FRET
# Settings: tags: glycan-biotinylated for SPR/FRET/AlphaLISA; Acro BioSystems, Biolegend; chain copies: 2 (stated); ssRNA; all G 2'-F; A,C,U 2'-OMe; 5' C6NH2; 3' idT
# Method: Briefly, for competition TR-FRET, 2-fold dilutions of thermally equilibrated aptamers were made in TR-FRET Buffer (50 mM MOPS, pH 7.4, 125 mM NaCl, 5 mM KCl, 50 μM CHAPS, 0.1 mg/mL BSA, 1 mM CaCl₂, and 1 mM MgCl₂). 5 μL of aptamer or control solution was added to a 15 μL mix of glycan biotinylated […] (5 nM final), ALEXA FLUOR® 647-labeled Aptamer (30 nM final), and Streptavidin-Eu (Perkin Elmer; 2.5 nM final) in a black wall low volume 384 well plate (Greiner). For control, 5 μl of 1000-fold excess of unlabeled parent aptamer or 5 μl TR-FRET buffer alone was added to the mix of ALEXA FLUOR® 647-labeled aptamer, biotin-VEGF-A, and Streptavidin-Eu. The plate was covered with a plate seal and subsequently incubated in the dark for 1 hour at room temperature. The plate was read on a Biotek CYTATION™ 5 plate reader. Samples were excited at 330 nm and fluorescent values were collected at 665 nm. Data analysis was performed by subtracting the background value and plotting as percent inhibition, normalized to baseline in the absence of competitor. The values were fit by [Inhibitor] vs. response-Variable slope (four parameters) using GraphPad Prism Version 7.0 and then normalized to aptamer control to obtain an IC₅₀ relative to parent aptamer. Data is presented as log values of relative IC₅₀.
# Activity of each of these variants were tested using a time resolved competition TR-FRET assay, as described in Example 7, in which a labeled parent was competed with increasing concentrations of unlabeled variants for binding to VEGF-A₁₂₁.
# Chain of VEGF-A121 (P15692 other isoform, or with tags, fused parts or gaps): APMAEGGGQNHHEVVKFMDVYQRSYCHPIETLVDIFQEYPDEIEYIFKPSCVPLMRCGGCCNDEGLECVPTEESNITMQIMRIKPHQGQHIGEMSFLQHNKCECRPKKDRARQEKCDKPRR
row,Sequence,binding signal
1,AGGCCGCCUCCGCGCGGAGAGGUUUCAUUAUCUCGUUUGGCGGCUU,~7 fold worse IC50 vs Aptamer 26
2,AGGCCGCCUCCGCGCGGAGGGGUUCAUAUCCCGUUUGGCGGCUU,~8 fold worse IC50 vs Aptamer 26
3,AGGCCGCCUCCGCGCGGAGAGGGUUCAUUCCCUCGUUUGGCGGCUU,~9 fold worse IC50 vs Aptamer 26
4,AGGCCGCCUCCGUGCGGAGGGGUUUCAUUAUCCCGUUUGGCGGCUU,4 fold worse IC50 vs Aptamer 26
5,AGGCCGCCUCCGCGCGGACCGGUUUCAUUACCGGGUUUGGCGGCUU,~9 fold worse IC50 vs Aptamer 26

# Reference: patent US20220098591, “STEM-LOOP COMPOSITIONS AND METHODS FOR INHIBITING VASCULAR ENDOTHELIAL GROWTN FACTOR” (DRIVE THERAPEUTICS LLC, published 2022)
